In the supplement of paper PMC10720658:
± gives the standard deviation of the averaged measurements.

Each compound was assayed on AEK1 (Tb927.3.2440) (assay: percent reduction in TR-FRET probe signal relative to DMSO control; higher = stronger displacement of ATP-site probe (binding)). Details: 1 µM; incubation time 1 h.
In the case of CN1CCN(c2ccc(C(=O)Nc3n[nH]c4ccc(Cc5cc(F)cc(F)c5)cc34)c(NC3CCOCC3)c2)CC1 [Entrectinib (RXDX-101)], the “percent reduction in TR-FRET probe signal” value (“percent reduction” for short) is reported as -3.42 ± 2.4%. Cc1ccc2nc(NCCN)c3ncc(C)n3c2c1 was tested, and the “percent reduction” value was -7.43 ± 3.5%. With Cn1cc(-c2ccc3nnc(C(F)(F)c4ccc5ncccc5c4)n3n2)cn1 the “percent reduction” value was -0.537 ± 18%. With COCCOc1ccc2c(c1)ncn2-c1ccc2cccc(N3CCC(N)CC3)c2n1 the “percent reduction” value was 24.4 ± 7.1%. With Nc1cccc(-c2cc3c(Oc4cccc(O)c4)ncnc3[nH]2)c1 the “percent reduction” value was 18.7 ± 22%. COc1cc(Nc2c(C#N)cnc3cc(OCCCN4CCN(C)CC4)c(OC)cc23)c(Cl)cc1Cl [Bosutinib (SKI-606)] was tested, and the “percent reduction” value was 0.893 ± 13%. For CN1CCN(S(=O)(=O)c2ccc(-c3cnc(N)c(C(=O)Nc4cccnc4)n3)cc2)CC1, the “percent reduction” value was -4.29 ± 6.5%. For Nc1ccc(-c2ccc3ncc4ccc(=O)n(-c5cccc(C(F)(F)F)c5)c4c3c2)cn1 [Torin 2], the “percent reduction” value was 1.07 ± 4.9%. For CCN(C)S(=O)(=O)Nc1ccc(F)c(C(=O)c2c[nH]c3ncc(-c4cnc(C5CC5)nc4)cc23)c1F, the “percent reduction” value was -1.7 ± 4%. In the case of O=C(NOCC1CC1)c1ccc(F)c(F)c1Nc1ccc(I)cc1Cl, the “percent reduction” value is reported as 5.58 ± 12%. With Cc1cc(C)c(/C=C2\C(=O)Nc3ccccc32)[nH]1 [Semaxanib (SU5416)] the “percent reduction” value was 2.37 ± 8.9%. In the case of CCN(CC)CCCCNc1ncc2cc(-c3cc(OC)cc(OC)c3)c(NC(=O)NC(C)(C)C)nc2n1, the “percent reduction” value is reported as -17.7 ± 31%. Cn1ncc(Cl)c1-c1cc(C(=O)N[C@H](CN)Cc2ccc(F)c(F)c2)oc1Cl was tested, and the “percent reduction” value was 33.2 ± 9.4%. O=c1c(-c2ccc(O)cc2)coc2cc(O)cc(O)c12 [Genistein] was tested, and the “percent reduction” value was 23.3 ± 20%.
